The source of these data is PubChem BioAssay AID1445 (SRMLSC, 2008).

SMILES strings stand for the structures. About 910 (0.41%) of roughly 220,000 compounds were called active. The list comes from a sample in which actives are over-represented; it also holds similar structures and randomly drawn compounds. Results with a measured potency or affinity are listed apart. A number with no mark means an inactive call.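 The calls were made as follows: active = primary inhibition above the hit cutoff, then over 50% inhibition at one or more dose response concentrations (cut at about 23% in these data, passing the limit was not always enough); inconclusive = conflicting primary data, or primary hits not chosen for dose response; inactive = low primary inhibition, or under 50% at every dose.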

For orientation: inhibition means the drop in the measured response relative to a control, in per cent.

Chain of Aminopeptidase N (Plasmodium falciparum (isolate 3D7)) (O96935 whole entry, looked up): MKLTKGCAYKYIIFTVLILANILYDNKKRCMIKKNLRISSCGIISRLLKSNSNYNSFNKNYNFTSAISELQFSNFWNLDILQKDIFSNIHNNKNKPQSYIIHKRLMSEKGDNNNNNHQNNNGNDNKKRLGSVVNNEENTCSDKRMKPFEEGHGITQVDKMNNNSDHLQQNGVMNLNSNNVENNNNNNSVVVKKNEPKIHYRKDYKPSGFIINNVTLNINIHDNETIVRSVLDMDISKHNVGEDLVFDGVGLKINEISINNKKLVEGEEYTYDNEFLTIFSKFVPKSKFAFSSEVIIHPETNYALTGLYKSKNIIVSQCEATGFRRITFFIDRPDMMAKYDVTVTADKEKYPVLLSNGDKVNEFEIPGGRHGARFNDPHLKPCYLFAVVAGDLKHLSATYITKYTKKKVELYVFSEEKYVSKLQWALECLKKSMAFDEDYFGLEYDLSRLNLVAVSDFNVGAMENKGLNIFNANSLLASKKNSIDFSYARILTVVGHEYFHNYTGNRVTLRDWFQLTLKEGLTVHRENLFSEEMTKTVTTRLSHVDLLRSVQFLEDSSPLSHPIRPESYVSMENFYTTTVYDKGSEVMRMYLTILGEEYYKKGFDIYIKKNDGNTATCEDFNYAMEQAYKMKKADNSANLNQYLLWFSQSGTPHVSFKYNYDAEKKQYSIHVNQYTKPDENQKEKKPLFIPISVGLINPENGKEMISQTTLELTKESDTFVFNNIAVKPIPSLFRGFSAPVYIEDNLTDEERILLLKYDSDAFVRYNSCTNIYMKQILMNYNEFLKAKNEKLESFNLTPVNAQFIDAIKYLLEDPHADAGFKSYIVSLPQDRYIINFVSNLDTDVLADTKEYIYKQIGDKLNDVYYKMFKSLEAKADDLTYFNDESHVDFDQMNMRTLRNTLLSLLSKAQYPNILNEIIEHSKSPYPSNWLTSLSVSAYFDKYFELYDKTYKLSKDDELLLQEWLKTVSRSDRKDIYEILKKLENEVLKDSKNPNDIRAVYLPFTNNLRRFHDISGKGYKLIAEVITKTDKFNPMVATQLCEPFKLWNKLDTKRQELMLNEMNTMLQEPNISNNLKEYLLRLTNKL

This assay has as its target Aminopeptidase N (Plasmodium falciparum (isolate 3D7)) (UniProt O96935). The assay can be described thus: P. falciparum M1AAP inhibitors, biochemical, fluorogenic H-Leu-NHMec substrate, 1536-well (AID 1445).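 Also: plate controls were DMSO full reaction for no effect and no enzyme background for full effect.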 As to conditions: recombinant M1AAP, H-Leu-NHMec fluorogenic kinetic assay; at 30 µM, stronger effect = higher value unless noted.
With `Cc1ccccc1NC(=O)CSc1nnc(-c2ccoc2C)n1CCc1ccccc1`, the inhibition was 8.39%.

As for `O=[n+]1c2c(n([O-])c3cc(Br)ccc31)CCC2`, the inhibition was 16.4%.

As for `CCOC(=O)C1=C(CN2CCSCC2)NC(=O)NC1c1ccc2c(c1)OCO2` (configuration not stated), the inhibition is -5.96%.

Regarding `Cc1cc(C)c2[nH]c(=O)c(C(c3nnnn3C(C)(C)C)N(Cc3ccco3)CC3CCCO3)cc2c1` (configuration not stated), the inhibition was 11.4%.

For `O=C(CNC(=O)c1ccncc1)N/N=C/c1ccc(Br)cc1`, the inhibition was 7.31%.

As to `Cc1ccc2c(c1)c1nnc(SCC(=O)N3CCN(c4ccc(F)cc4)CC3)nc1n2CC(=O)O`, the inhibition is 2.3%.

Turning to `O=C1CS/C(=C/C(=O)c2ccccc2)N1`, the inhibition was 25.3% (active).

`CCN(CC)C(C(=O)NC1CCCCC1)c1ccc(C)cc1` (configuration not stated): the inhibition is -1.29%.

Regarding `COc1ccc(NC(=O)CSc2ncn[nH]2)c([N+](=O)[O-])c1`, the inhibition was -0.25%.

`C=CCn1c(-c2ccc(F)cc2)n[nH]c1=S`: the inhibition was 4.9%.

In the case of `CS(=O)(=O)N1CCC(C(=O)NCc2ccc3c(c2)OCO3)CC1`, the inhibition was 21.2%.

Turning to `CC(C)Oc1ccc(NC(N)=O)cc1`, the inhibition was 4.7%.

With `CC(C)CCNC(=O)CNC(=S)N(Cc1ccccc1)Cc1cccnc1`, the inhibition was -3.15%.

As for `Cc1ccn2c(Nc3ccc4c(c3)OCO4)c(-c3ccccn3)nc2c1`, the inhibition is 12.3%.

Consider `O=C(Nc1ccc(N2CCN(C(=O)c3ccc(Cl)cc3)CC2)cc1)c1cccnc1`, for which the inhibition is 3.47%.

For the compound `Cc1ccc(S(=O)(=O)c2c(C)nn(-c3ccccc3)c2OC(=O)c2ccco2)cc1`, the inhibition is 6.34%.

On to `CCOC(=O)CC1C(=O)NCCN1S(=O)(=O)c1ccc(OC)cc1` (configuration not stated), for which the inhibition is -8.28%.

On to `CCOc1cc(/C=C/c2ccc3cccc([N+](=O)[O-])c3n2)cc(Cl)c1O`, for which the inhibition was 9.51%.

On to `CCOCc1nnc(NC(=O)c2ccc(NC(C)=O)cc2)s1`, for which the inhibition was 1.45%.

As to `CCN1C(=O)C2(C(C#N)=C(N)Oc3n[nH]c(-c4ccc(Cl)cc4)c32)c2ccccc21` (configuration not stated), the inhibition is -0.38%.

As to `COc1cccc(NC(=O)C2CCCN(S(=O)(=O)c3cccc4cccnc34)C2)c1` (configuration not stated), the inhibition was 4.01%.

With `O=C1/C(=C/c2ccc(O)c([N+](=O)[O-])c2)SC(=S)N1Cc1ccccc1`, the inhibition was 10.2%.

For the compound `O=C(N/N=C/c1ccccc1C(=O)O)c1ccccc1Br`, the inhibition was -4.66%.

For the compound `COc1ccc(NC(=O)C2C(=O)N(C)C3(C)CC2c2ccccc2O3)cc1` (configuration not stated), the inhibition was 9.89%.

As for `Cc1noc(C)c1S(=O)(=O)N1CCCC(C(=O)N2CCN(C3CCCCC3)CC2)C1` (configuration not stated), the inhibition is 8.08%.

As for `Cc1cc(NC(=O)Cn2c(=O)n(Cc3ccccc3)c(=O)c3ccccc32)no1`, the inhibition was 23.7% (active).

With `Nc1nonc1-c1nc2ccccc2n1CC(=O)N/N=C\c1ccc(-c2ccc(Cl)cc2)o1`, the inhibition was -0.3%.

As to `CC(=O)NN1C(=O)c2ccccc2NC1c1ccoc1` (configuration not stated), the inhibition is 4.92%.

As to `COC(=O)c1c(C(=O)OC)c(-c2cccc(Cl)c2)n2c1CS(=O)C2` (configuration not stated), the inhibition is 12.7%.

`Cc1ccc(CSC2=Nc3ccccc3C3=NC(CCC(=O)NCc4ccco4)C(=O)N23)cc1` (configuration not stated): the inhibition is 14.5%.

As for `Cc1cc(Cl)ccc1OCC(=O)OC(C)C(=O)NC(N)=O` (configuration not stated), the inhibition is -2.23%.

As to `CCC(=O)Oc1oc(-c2ccccc2)nc1C=Nc1ccc(C)cc1`, the inhibition is 1.55%.

In the case of `COc1cccc(C2=NOC(C(=O)NCCCn3ccnc3)C2)c1` (configuration not stated), the inhibition was 2.65%.

Regarding `O=C1NCCCC1C(=O)N/N=C/c1cccc(Cl)c1` (configuration not stated), the inhibition is -7.25%.

For `CCC(=O)N1N=C(c2c(-c3ccccc3)c3cc(Cl)ccc3[nH]c2=O)CC1c1ccco1` (configuration not stated), the inhibition is 22.1%.

As to `CCN(CC)CC(=O)Nc1cccc2c1C(=O)c1ccccc1C2=O`, the inhibition is 5.73%.

As for `O=C(O)c1ccc(-c2ncc[nH]2)cc1`, the inhibition is 2.64%.

For the compound `O=C(Nc1ccc(O)cc1)c1ccc2c(c1)C(=O)N(Cc1ccco1)C2=O`, the inhibition is 3.19%.

Regarding `Nc1ccc(C(=O)OCC(=O)c2cccc([N+](=O)[O-])c2)cc1`, the inhibition was -2.36%.

With `Cc1ccc(N(Cc2ccccc2F)S(C)(=O)=O)cc1C`, the inhibition is -9.52%.

On to `Cc1ccc(S(=O)(=O)Nc2cccc(-c3cn4ccsc4n3)c2)cc1`, for which the inhibition was 7.08%.

For `Cc1ccc(S(=O)(=O)N(C)C)cc1NC(=O)COC(=O)c1sc2cc(Cl)ccc2c1Cl`, the inhibition is -0.59%.

As for `Cc1ccc(S(=O)(=O)Nc2nc3ccccc3nc2NCc2ccco2)cc1`, the inhibition was 10.1%.

For `CC(=O)Nc1ccc(S(=O)(=O)N2CCC(NC(=O)C(Cc3cccn3C)NC(C)=O)CC2)cc1` (configuration not stated), the inhibition is -2.05%.

For `COC(=O)c1ccc(CSc2nc(C(F)(F)F)c3c(c2C#N)CCC3)o1`, the inhibition is 3.42%.

As for `COc1ccc(C(=O)COc2ccc(F)cc2)c(O)c1C`, the inhibition was 0.41%.

With `N#Cc1c(NC(=O)C2CCCO2)sc2c1CCCCCC2` (configuration not stated), the inhibition was 3.88%.

With `CCOC(=O)COc1ccc(N)cc1CC(NC(C)=O)(C(=O)OCC)C(=O)OCC`, the inhibition is 6.1%.

Turning to `N#C/C(=C(/O)c1ccc([N+](=O)[O-])cc1)c1nc2ccccc2[nH]1`, the inhibition was 6.69%.

Regarding `O=[N+]([O-])c1cc(S(=O)(=O)N2CCCC2)ccc1NCCCN1CCOCC1`, the inhibition is 4.04%.

Regarding `CCCCN1CNC(=S)N(c2ccccc2OCC)C1`, the inhibition was 1.13%.

As to `O=C(N/N=C/c1cccc(O)c1)c1ccc(NC(=O)c2cccc([N+](=O)[O-])c2)cc1`, the inhibition is 3.44%.

`CCCCCOc1ccccc1C(=O)NCCC(=O)O`: the inhibition was 0.09%.

In the case of `O=C(c1cccnc1)N1CCN(c2ccc([N+](=O)[O-])cc2Cl)CC1`, the inhibition was 7.28%.

As to `CC(C)(C)c1ccc(SCCc2ccccn2)cc1`, the inhibition is 0.53%.

With `CC(C)(C)NC(=O)COC(=O)c1nsc(Cl)c1Cl`, the inhibition is 0.52%.

With `COc1ccccc1NS(=O)(=O)c1cccc(N2CC(O)=C(c3ccccc3)C2=N)c1`, the inhibition is 9.55%.
